Assay results reported in paper PMC5540273 (PLoS ONE, 2017).
Several values for one entry are separate records, joined by “and”; a condition that tells them apart may be missing. Equal entries are not always repeated. Where two headings read alike, the source gives them in different places.

What was measured:
SBK1 = conditions: concentration: 1 μM, replicates: in singlicate, n = 1
SGK2 = conditions: concentration: 1 μM, replicates: in singlicate, n = 1
SGK3 = conditions: concentration: 1 μM, replicates: in singlicate, n = 1
SGK = conditions: concentration: 1 μM, replicates: in singlicate, n = 1
SIK2 = conditions: concentration: 1 μM, replicates: in singlicate, n = 1
SIK = conditions: concentration: 1 μM, replicates: in singlicate, n = 1
SLK = conditions: concentration: 1 μM, replicates: in singlicate, n = 1
SNARK = system: T1, SNARK; conditions: concentration: 1 μM, replicates: in singlicate, n = 1
T1 construct: gene NUAK2

SNRK = conditions: concentration: 1 μM, replicates: in singlicate; n = 1
SRC = conditions: concentration: 1 μM, replicates: in singlicate, n = 1
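Further: KINOMEscan kinase panel screen.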

## Nc1nc(-c2ccccn2)c(-c2ccnc3ccccc23)s1 [GW548057]
SBK1
  %Inh: 0%
SGK2
  %Inh: 0%
SGK3
  %Inh: 6%
SGK
  %Inh: 0%
SIK2
  %Inh: 0%
SIK
  %Inh: 0%
SLK
  %Inh: 7%
SNARK
  %Inh: 0%
SNRK
  %Inh: 0%
SRC
  %Inh: 12%

## Clc1ccc(-c2cc(-c3c[nH]nc3-c3ccccn3)ccn2)cc1 [GW681251]
SBK1
  %Inh: 4%
SGK2
  %Inh: 0%
SGK3
  %Inh: 6%
SGK
  %Inh: 0%
SIK2
  %Inh: 0%
SIK
  %Inh: 0%
SLK
  %Inh: 10%
SNARK
  %Inh: 0%
SNRK
  %Inh: 0%
SRC
  %Inh: 0%

## COc1ccc(-c2nc3n(c2-c2ccncc2)CCC3)cc1 [SKF-104493]
SBK1; 1 µM
  %Inh: 27% and 8%
SGK2; 1 µM
  %Inh: 16% and 0%
SGK3; 1 µM
  %Inh: 13% and 2%
SGK; 1 µM
  %Inh: 7% and 0%
SIK2; 1 µM
  %Inh: 0% and 2%
SIK; 1 µM
  %Inh: 0% and 5%
SLK; 1 µM
  %Inh: 20% and 36%
SNARK; 1 µM
  %Inh: 7% and 2%
SNRK
  %Inh: 0%
SRC; 1 µM
  %Inh: 18% and 0%

## COc1ccc(-c2oc3ncnc(N)c3c2-c2ccc(OC)cc2)cc1 [SB-589132]
SBK1
  %Inh: 0%
SGK2
  %Inh: 5%
SGK3
  %Inh: 0%
SGK
  %Inh: 9%
SIK2
  %Inh: 2%
SIK
  %Inh: 1%
SLK
  %Inh: 20%
SNARK
  %Inh: 0%
SNRK
  %Inh: 0%
SRC
  %Inh: 40%

## Nc1nc(-c2cccnc2)c(-c2ccnc3ccccc23)s1 [GW684083]
SBK1
  %Inh: 17%
SGK2
  %Inh: 9%
SGK3
  %Inh: 0%
SGK
  %Inh: 45%
SIK2
  %Inh: 0%
SIK
  %Inh: 4%
SLK
  %Inh: 18%
SNARK
  %Inh: 0%
SNRK
  %Inh: 0%
SRC
  %Inh: 2%
